# Results from PubChem BioAssay (NCATS).
# Records with an inconclusive call do not appear. A call without a number means that no potency is given here. The source made the active and inactive calls. Unless noted, calls come from the whole dose curve; as a rule, active = well fitted curve in the direction sought with a large enough effect; inconclusive = small, poorly fitted or top-dose-only effect, or another doubt; inactive = no such curve, though single readings can be large; an effect the other way counts as inactive or inconclusive.
# Key:
# [1] = target: ATP-dependent 6-phosphofructokinase (Trypanosoma brucei brucei) (UniProt O15648); assay: qHTS Assay to Find Inhibitors of T. brucei phosphofructokinase: hit validation (AID 492961);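 note: luminescence reports ADP formed as PFK phosphorylates fructose-6-phosphate with ATP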; conditions: T. brucei PFK, ADP-Glo luminescence; series mostly up to 51.4 µM
# Outline: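 In this biochemical qHTS validation, titrated compounds were tested against 1.25 nM PFK with 0.1 mM ATP and 0.5 mM F6P. Percent activity came from controls lacking or containing enzyme.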
# [2] = Validation screen for small molecules that induce genotoxicity in human embryonic kidney (HEK293T) cells expressing luciferase-tagged ELG1 (AID 493106); conditions: luminescence; series mostly up to 46.1 µM
# Outline: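 Luminescence from an ELG1-luciferase fusion serves as the read-out, rising when genetic stress elevates ELG1 protein. HEK293T reporter cells (2,000 per well) received 23 nL compound, incubated 16 hr at 37 °C, then ONE-Glo for 30 min at room temperature.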
# [3] = target: ATPase family AAA domain-containing protein 5 (Homo sapiens) (UniProt Q96QE3); assay: Validation screen for small molecules that inhibit ELG1-dependent DNA repair in human embryonic kidney (HEK293T) cells expressing luciferase-tagged ELG1 (AID 493107); conditions: HEK293T ELG1-luciferase level, luminescence, 5-fluorouridine co-treatment, 16 h; series mostly up to 46.1 µM;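 note: cells co-treated with the DNA-damaging agent 5-fluorouridine alongside compound; inhibitors lower the ELG1-luciferase luminescence signal; nearly all actives have a fitted effect of over 70% in size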
# Chain of ATPase family AAA domain-containing protein 5 (Homo sapiens) (Q96QE3 whole entry, looked up, the tested form may be a part): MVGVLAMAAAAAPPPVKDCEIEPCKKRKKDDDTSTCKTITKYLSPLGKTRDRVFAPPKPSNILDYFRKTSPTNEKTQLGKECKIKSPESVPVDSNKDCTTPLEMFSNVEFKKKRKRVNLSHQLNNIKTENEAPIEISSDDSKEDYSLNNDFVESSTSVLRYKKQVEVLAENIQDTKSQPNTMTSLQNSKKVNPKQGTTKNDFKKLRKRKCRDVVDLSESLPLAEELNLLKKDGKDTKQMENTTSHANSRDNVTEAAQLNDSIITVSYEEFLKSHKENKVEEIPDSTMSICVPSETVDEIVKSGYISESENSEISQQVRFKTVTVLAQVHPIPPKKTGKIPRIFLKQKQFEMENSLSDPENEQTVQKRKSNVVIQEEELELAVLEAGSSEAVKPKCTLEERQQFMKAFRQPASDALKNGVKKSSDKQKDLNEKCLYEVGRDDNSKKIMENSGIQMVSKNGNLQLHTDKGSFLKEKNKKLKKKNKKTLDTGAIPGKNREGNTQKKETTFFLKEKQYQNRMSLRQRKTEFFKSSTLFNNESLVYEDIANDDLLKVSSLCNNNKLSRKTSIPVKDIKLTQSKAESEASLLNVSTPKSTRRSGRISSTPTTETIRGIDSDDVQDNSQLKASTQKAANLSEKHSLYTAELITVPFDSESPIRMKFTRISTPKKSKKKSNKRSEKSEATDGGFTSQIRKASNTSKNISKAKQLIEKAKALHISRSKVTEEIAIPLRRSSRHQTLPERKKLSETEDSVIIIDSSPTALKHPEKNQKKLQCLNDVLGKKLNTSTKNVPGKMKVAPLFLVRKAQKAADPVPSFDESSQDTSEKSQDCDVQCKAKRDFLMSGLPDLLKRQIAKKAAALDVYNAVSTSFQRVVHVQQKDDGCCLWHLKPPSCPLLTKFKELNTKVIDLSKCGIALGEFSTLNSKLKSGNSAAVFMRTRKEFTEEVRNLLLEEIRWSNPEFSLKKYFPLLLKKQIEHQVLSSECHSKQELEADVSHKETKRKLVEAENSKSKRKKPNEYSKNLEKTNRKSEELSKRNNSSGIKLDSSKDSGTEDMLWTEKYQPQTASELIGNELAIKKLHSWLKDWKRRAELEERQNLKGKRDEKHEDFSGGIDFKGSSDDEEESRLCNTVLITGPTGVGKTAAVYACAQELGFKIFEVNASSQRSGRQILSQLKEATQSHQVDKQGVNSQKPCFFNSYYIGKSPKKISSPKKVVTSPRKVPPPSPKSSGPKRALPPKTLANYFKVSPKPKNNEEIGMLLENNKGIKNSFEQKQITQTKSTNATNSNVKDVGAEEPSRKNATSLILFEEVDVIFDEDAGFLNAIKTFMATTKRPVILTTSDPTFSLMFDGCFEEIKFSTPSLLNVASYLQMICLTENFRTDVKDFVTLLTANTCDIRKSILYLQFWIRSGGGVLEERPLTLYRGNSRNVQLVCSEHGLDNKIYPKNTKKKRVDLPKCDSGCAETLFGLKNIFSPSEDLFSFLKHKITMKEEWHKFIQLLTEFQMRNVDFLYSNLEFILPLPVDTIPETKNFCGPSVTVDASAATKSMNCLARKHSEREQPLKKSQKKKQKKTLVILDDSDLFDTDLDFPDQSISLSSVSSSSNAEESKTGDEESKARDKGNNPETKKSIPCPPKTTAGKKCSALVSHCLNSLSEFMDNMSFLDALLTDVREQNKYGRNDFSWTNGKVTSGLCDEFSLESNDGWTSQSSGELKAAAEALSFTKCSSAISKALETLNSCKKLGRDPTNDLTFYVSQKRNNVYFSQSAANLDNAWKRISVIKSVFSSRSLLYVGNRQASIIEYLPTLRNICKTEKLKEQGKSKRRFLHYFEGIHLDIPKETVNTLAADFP
# Outline: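 Luminescence from ONE-Glo, developed 30 min at room temperature, served as read-out of ELG1-luciferase levels. Beforehand, reporter HEK293T cells received 5-fluorouridine plus test compound for 16 hr at 37 °C.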
# [4] = target: Galactokinase (Homo sapiens) (UniProt P51570); assay: qHTS Validation Assay for Inhibitors of Human Galactokinase (GALK) (AID 493189); conditions: purified human GALK enzyme activity, qHTS 7-point titration; series mostly up to 57.5 µM
# Chain of Galactokinase (Homo sapiens) (P51570 whole entry, looked up): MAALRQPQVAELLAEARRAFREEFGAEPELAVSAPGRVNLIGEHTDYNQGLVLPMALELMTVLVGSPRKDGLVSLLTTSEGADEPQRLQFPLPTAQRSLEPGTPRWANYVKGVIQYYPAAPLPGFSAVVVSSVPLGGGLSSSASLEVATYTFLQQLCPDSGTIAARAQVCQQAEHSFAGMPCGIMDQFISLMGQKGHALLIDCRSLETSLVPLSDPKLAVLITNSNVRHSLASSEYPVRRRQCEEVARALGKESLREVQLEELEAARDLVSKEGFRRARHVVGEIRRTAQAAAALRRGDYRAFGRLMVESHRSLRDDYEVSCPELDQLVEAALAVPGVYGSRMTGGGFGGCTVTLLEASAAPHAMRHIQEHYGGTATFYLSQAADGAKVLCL
# Outline: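 GALK (5 nM) with 35 uM ATP and 100 uM galactose in HEPES pH8.0, MgCl2, NaCl, DTT, BSA; 1 h at room temperature. Residual ATP read by Kinase-Glo Plus luminescence after 10 min.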
# [5] = Validation screen for small molecules that induce DNA re-replication in SW480 colon adenocarcinoma cells (AID 504364); conditions: DNA re-replication phenotype (high-content imaging); series mostly up to 46.1 µM
# Outline: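 250 cells/well; compound pinned in; 48 hr, 37 C, 5% CO2; Hoechst added, 40 min; nuclear fluorescence imaged, 405 ex / 500-530 em; re-replication scored as increase in high-intensity nuclei.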
# [6] = target: Peptidyl-prolyl cis-trans isomerase NIMA-interacting 1 (Homo sapiens) (UniProt Q13526); assay: qHTS Validation Assay to Find Inhibitors of Pin1 (AID 504536; active = well fitted inhibition curve with a large enough effect in the polarisation, with a control signal flat, not every such curve was filed as active; the % refers to the polarisation); conditions: Pin1 fluorescence polarization peptide binding assay; series mostly up to 57.5 µM
# Chain of Peptidyl-prolyl cis-trans isomerase NIMA-interacting 1 (Homo sapiens) (Q13526 whole entry, looked up): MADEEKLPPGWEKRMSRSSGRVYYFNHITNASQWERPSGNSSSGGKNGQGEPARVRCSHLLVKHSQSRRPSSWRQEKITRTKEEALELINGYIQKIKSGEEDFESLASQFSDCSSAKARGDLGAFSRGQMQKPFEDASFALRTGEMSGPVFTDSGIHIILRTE
# Outline: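 Fluorescence polarization competition: compounds (titration) displace HiFluor-488-labeled Pin1-1b peptide from Pin1 (0.3 uM final) in pH 7.5 HEPES buffer with DTT, 10 min at room temperature; %Activity normalized to no-enzyme wells, curves fitted.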
# [7] = target: Phosphoglycerate kinase, glycosomal (Trypanosoma brucei brucei) (UniProt P07378); assay: qHTS Validation Assay to Find Inhibitors of Phosphoglycerate Kinase (AID 504547); conditions: enzymatic PGK inhibition, coupled luminescence read-out; series mostly up to 57.5 µM
# Outline: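 Inhibition of the enzyme is judged by a Kinase-Glo Plus luminescent signal following a one-hour incubation at room temperature. Because 1,3-BPG is unstable, it is made in situ by GAPDH at 100nM final; no-PGK wells define the baseline.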
# [8] = target: Ubiquitin carboxyl-terminal hydrolase 1 (Homo sapiens) (UniProt O94782); assay: Inhibitors of USP1/UAF1: Pilot qHTS (AID 504865); conditions: purified USP1/UAF1, Ub-rhodamine cleavage fluorescence; series mostly up to 114 µM;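 note: rhodamine fluorescence freed from ubiquitin-rhodamine substrate followed over time; top concentration of the series differs between compounds; nearly all actives have a fitted effect of over 35% in size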
# Chain of Ubiquitin carboxyl-terminal hydrolase 1 (Homo sapiens) (O94782 whole entry, looked up): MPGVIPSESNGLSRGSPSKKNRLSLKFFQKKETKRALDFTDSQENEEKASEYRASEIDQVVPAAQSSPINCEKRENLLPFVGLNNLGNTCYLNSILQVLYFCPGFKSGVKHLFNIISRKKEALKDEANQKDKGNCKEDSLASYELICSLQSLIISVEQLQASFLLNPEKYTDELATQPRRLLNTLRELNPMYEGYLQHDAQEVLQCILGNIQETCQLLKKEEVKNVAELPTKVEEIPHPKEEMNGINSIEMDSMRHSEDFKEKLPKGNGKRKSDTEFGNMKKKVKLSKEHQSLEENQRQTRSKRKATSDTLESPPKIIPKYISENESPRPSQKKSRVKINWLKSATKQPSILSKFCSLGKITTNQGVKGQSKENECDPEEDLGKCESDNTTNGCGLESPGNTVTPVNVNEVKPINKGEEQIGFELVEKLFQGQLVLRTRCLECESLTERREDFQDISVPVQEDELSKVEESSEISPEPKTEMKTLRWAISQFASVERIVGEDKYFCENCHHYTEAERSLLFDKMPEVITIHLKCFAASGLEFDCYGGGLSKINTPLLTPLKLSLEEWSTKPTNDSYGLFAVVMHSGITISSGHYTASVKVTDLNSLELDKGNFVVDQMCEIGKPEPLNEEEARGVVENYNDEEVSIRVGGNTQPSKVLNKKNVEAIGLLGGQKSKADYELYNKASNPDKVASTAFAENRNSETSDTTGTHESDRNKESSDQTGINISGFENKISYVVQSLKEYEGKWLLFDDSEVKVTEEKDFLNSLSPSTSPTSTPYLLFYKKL
# Outline: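 USP1/UAF1 complex (1nM) preincubated with compound 15 min at room temperature, then Ub-Rho substrate (150nM final) added. Fluorescence read kinetically at 480/540 nm, 6 reads every 60 seconds. Buffer: 50mM HEPES pH 7.8, 0.5mM EDTA, 0.1 mg/ml BSA, 1mM TCEP, 0.01% Tween-20.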
# [9] = qHTS for Inhibitors of ATXN expression: Validation of Cytotoxic Assay (AID 588349); conditions: cytotoxicity counter-screen for ATXN expression inhibitors, cell viability; series mostly up to 57.1 µM
# Outline: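 Read-out: ATP-based luminescence (CellTiter Glo) reflecting viability of HEK293 cells after 72 hr incubation at 37 degrees C with a concentration series of each compound.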
# [10] = qHTS for Inhibitors of ATXN expression: Validation (AID 588378); conditions: cell-based ATXN2 expression reporter assay, luminescence; series mostly up to 57.1 µM; note: nearly all actives have a fitted effect of over 75% in size; note: potency is the fitted concentration of half-maximal effect
# Outline: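 Luminescence from an ATXN2-FFLuc reporter in HEK293 cells served as read-out after 24 h compound treatment at 37 degrees C; CellTiter-Fluor fluorescence was recorded first to assess viability.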
# [11] = target: DNA dC->dU-editing enzyme APOBEC-3G (Homo sapiens) (UniProt Q9HC16); assay: qHTS for inhibitors of Vif-A3G interactions: Validation (AID 588379); conditions: Vif-A3G protein interaction assay; series mostly up to 46.1 µM
# Chain of DNA dC->dU-editing enzyme APOBEC-3G (Homo sapiens) (Q9HC16 whole entry, looked up): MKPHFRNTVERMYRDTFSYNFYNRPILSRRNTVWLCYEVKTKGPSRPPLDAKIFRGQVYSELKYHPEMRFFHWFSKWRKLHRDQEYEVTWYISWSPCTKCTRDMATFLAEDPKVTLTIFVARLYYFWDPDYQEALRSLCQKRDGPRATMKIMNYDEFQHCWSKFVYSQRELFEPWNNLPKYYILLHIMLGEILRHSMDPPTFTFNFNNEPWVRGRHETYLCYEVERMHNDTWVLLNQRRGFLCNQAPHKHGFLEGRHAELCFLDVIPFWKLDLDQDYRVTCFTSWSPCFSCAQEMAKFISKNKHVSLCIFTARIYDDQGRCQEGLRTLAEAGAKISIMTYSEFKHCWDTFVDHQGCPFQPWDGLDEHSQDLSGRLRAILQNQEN
# Outline: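 HeLa cells stably expressing Vif and A3G-eYFP, 700 cells/well, incubated overnight at 37 deg C, then exposed to compound overnight at 37 deg C. Inhibition of Vif-mediated degradation read as increased yellow fluorescence (Ex 488/Em 500-530) by laser-scanning cytometry.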
# [12] = target: D(1A) dopamine receptor (Homo sapiens) (UniProt P21728); assay: HTS Assay for Allosteric Agonists of the Human D1 Dopamine Receptor: Primary Screen for Antagonists (AID 488983); conditions: D1 receptor cell assay, antagonist mode, qHTS titration; series mostly up to 41.8 µM;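 note: calcium flux response to an EC80 dopamine challenge measured with no-wash dye; nearly all actives have a fitted effect of over 65% in size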
# Chain of D(1A) dopamine receptor (Homo sapiens) (P21728 whole entry, looked up): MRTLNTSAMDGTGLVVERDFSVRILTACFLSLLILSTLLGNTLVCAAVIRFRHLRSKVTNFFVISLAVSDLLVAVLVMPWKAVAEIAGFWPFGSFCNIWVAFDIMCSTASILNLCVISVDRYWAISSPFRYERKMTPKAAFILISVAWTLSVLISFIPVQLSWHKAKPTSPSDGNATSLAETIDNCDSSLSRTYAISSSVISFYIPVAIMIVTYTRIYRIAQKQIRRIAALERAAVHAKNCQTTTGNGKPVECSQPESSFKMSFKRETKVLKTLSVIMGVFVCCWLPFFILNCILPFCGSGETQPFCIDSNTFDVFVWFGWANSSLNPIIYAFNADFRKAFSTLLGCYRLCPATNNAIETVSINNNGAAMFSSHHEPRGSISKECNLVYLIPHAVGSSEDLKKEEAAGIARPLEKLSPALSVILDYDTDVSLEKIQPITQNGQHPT
# Outline: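 Cells are induced with tetracycline and incubated overnight at 30 C, then loaded with calcium dye for 30 to 90 minutes at room temperature. Compound addition is followed by a 180 s read, then an EC80 dopamine addition and another 180 s read.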
# [13] = target: Thyrotropin-releasing hormone receptor (Homo sapiens) (UniProt P34981); assay: qHTS for Small Molecule Agonists and Allosteric Enhancers of Human TRH Receptor: Validation Screen for Agonists (AID 493127;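 active = calcium activation more than 3 SD above the typical response in the agonist read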;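 note: intracellular calcium rise by fluo-8 fluorescence before TRH EC20 addition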); conditions: TRH receptor agonist cell assay; at 2 µM; stronger effect = higher value
# Chain of Thyrotropin-releasing hormone receptor (Homo sapiens) (P34981 whole entry, looked up): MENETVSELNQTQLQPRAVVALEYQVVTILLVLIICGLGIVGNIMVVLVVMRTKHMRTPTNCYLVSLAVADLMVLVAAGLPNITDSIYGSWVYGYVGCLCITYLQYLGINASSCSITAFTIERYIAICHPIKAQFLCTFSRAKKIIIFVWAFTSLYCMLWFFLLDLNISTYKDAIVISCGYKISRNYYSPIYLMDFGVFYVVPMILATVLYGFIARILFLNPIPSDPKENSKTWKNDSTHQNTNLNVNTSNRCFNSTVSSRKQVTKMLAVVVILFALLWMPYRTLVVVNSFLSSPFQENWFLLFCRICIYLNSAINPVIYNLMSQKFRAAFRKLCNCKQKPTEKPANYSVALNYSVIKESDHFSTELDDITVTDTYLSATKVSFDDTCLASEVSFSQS
# Outline: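 Cells 2000/well, 10% FCS, 18 h 33.5C/5% CO2 → fluo-8 Ca dye, RT 30 min–1.5 h → FDSS baseline 10 × 1 s → compound added → 230 cycles (1 s/cycle) agonist mode. TRH controls.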
# [14] = qHTS for Inhibitors of Cell Surface uPA Generation: Validation Assay (AID 493164); conditions: mouse cells, plasminogen activation; series mostly up to 38.3 µM
# Outline: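 RAW 264.7 cells (4000/well) were plated overnight, then exposed for 18 h at 37 C, 5% CO2 to compounds in a 7-point 1:5 titration (2.45 nM–38.3 uM final). Intracellular ATP was read by ATP-Lite luminescence.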
# [15] = target: phosphoglycerate mutase (Leishmania major) (UniProt Q4Q090); assay: qHTS Validation Assay to Find Inhibitors of Phosphoglycerate Mutase (AID 504548); conditions: biochemical enzyme activity; series mostly up to 57.5 µM
# Chain of phosphoglycerate mutase (Leishmania major) (Q4Q090 1-553): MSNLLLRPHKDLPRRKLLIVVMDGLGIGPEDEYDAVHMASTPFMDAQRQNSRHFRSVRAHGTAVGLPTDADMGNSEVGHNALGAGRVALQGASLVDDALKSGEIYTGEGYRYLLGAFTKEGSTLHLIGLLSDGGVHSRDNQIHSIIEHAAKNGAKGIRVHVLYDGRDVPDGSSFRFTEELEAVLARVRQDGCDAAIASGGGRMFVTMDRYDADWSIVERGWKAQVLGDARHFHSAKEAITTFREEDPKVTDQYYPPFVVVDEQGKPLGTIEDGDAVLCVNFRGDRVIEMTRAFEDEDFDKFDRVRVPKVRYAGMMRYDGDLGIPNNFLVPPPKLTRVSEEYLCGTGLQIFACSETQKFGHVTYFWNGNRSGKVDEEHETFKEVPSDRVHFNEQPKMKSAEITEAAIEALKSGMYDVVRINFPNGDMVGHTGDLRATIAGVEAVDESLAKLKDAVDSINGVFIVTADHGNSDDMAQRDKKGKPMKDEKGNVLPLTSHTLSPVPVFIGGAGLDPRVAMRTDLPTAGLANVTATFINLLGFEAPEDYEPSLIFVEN
# Outline: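 Lm PGAM at 1.25 nM final with substrate in 100 mM TEA pH 7.6, 5 mM MgCl2, 0.01% Tween-20; 45 min at room temperature. Kinase-GloPlus added, 10 min, end-point luminescence read.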
# [16] = target: D(1A) dopamine receptor (Homo sapiens) (UniProt P21728); assay: HTS Assay for Allosteric Agonists of the Human D1 Dopamine Receptor: Primary Screen for Potentiators (AID 488982); conditions: HEK293 T-REx D1 inducible cells, calcium flux, kinetic fluorescence; series mostly up to 8.37 µM
# Outline: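 Calcium flux in an inducible, force-coupled HEK293 Trex D1 line (overnight at 30 C): agonist mode is the 180 s kinetic read after compound; potentiator mode is the following 180 s read after dopamine at EC20.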
# [17] = Nrf2 qHTS screen for inhibitors: Validation (AID 493153; active = well fitted inhibition curve with a large enough effect in the main read-out, with a control signal flat, not every such curve was filed as active); conditions: A549 ARE-Fluc reporter, 18-24 h; Potency: luciferase luminescence; viability change: measured here: cytotoxicity max response; luciferase luminescence, at 46.1 µM (top of the series)
# Outline: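 Luminescence from an ARE-firefly luciferase reporter in A549 cells gives Nrf2 inhibition; an earlier CellTiter-Fluor fluorescent read flags cytotoxicity. Cells in 5% FBS OPTI-MEM received compound dilution series for 18-24 h at 37°C.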
Structure (SMILES),outcome [1],Potency [2],Potency [3],outcome [4],outcome [5],outcome [6],outcome [7],Potency [8],Potency [9],Potency [10],outcome [11],Potency [12],activation [13],outcome [14],outcome [15],Potency [16],Potency [17],viability change [17] [%]
COc1ccc([C@@H]2Sc3ccccc3N(CCN(C)C)C(=O)[C@@H]2OC(C)=O)cc1,inactive,inactive,inactive,inactive,inactive,inactive,inactive,inactive,inactive,inactive,inactive,–,–,–,–,–,–,–
O=C1CC2(CCCC2)CC(=O)N1CCCCN1CCN(c2ncccn2)CC1,–,–,inactive,inactive,inactive,inactive,–,inactive,–,inactive,inactive,inactive,0.688% (inactive),inactive,inactive,–,–,–
C[n+]1cc2c3c(ccc2c2ccc4cc5c(cc4c21)OCO5)OCO3,–,–,–,inactive,inactive,inactive,inactive,inactive,–,6.31 µM (active),–,–,2.44% (inactive),inactive,–,inactive,–,–
CC1=NS(=O)(=O)c2cc(Cl)ccc2N1,–,inactive,inactive,inactive,inactive,inactive,inactive,inactive,inactive,inactive,inactive,–,–,inactive,inactive,–,inactive,3.36
c1ccc2c(c1)CCCC2C1=NCCN1 (stereo not drawn),–,inactive,inactive,inactive,inactive,inactive,–,inactive,inactive,inactive,–,–,1.25% (inactive),inactive,inactive,–,inactive,-0.882
CCOC(=O)C1=C(C)NC(C)=C(C(=O)OC)C1c1cccc([N+](=O)[O-])c1 (stereo not drawn),–,inactive,–,inactive,inactive,inactive,inactive,inactive,–,inactive,–,–,-4.62% (inactive),inactive,–,–,inactive,9.17
CCCCCN(CCCCC)C(=O)C(CCC(=O)O)NC(=O)c1ccc(Cl)c(Cl)c1 (stereo not drawn),–,inactive,inactive,inactive,inactive,inactive,–,inactive,–,inactive,–,inactive,1% (inactive),–,inactive,–,inactive,3.55
NS(=O)(=O)c1cc2c(cc1Cl)NC(C1CC3C=CC1C3)NS2(=O)=O (stereo not drawn),–,–,inactive,inactive,inactive,–,inactive,inactive,–,inactive,–,inactive,-0.25% (inactive),inactive,inactive,–,inactive,12.8
